From PubChem BioAssay (NCATS)
Results filed as inconclusive are left out. Values without a mark were called inactive. Activity calls are given as the source filed them. Calls follow the shape of the dose curve; as a rule, active = well fitted cell-killing curve with a large enough effect; inconclusive = small, poorly fitted or top-dose-only effect, or effect the other way; inactive = no such curve, though single readings can be large or run the other way. Non-standard residues stand in square brackets, D forms with d. Residues, ends and D or L forms follow the SMILES beside them. *: point of attachment. Sta = CC(C)C[C@H](N)[C@@H](O)CC(=O)O; Isovaleryl = CC(C)CC(=O)*

Test: Quantitative High-Throughput drug screen in 47 multiple myeloma cell lines against the NCATS MIPE library collection: Karpas417_ECACC cell viability assay (AID 1918961)
Details: Karpas417 myeloma viability, CellTiter-Glo ATP luminescence, 48 h; viability (% of DMSO): at 45.8 µM (top of the series)
Excerpt: PI: Beverly A. Mock Ph.D.
Laboratory of Cancer Biology and Genetics,
Center for Cancer Research, National Cancer Institute,
National Institute of Health, Bethesda, Maryland
Drug resistance and disease progression are common in multiple myeloma (MM) patients, underscoring the need for new therapeutic combinations. […] We hypothesized that effective combinations would reduce MYC expression and enhance p16 activity. […] These preclinical data identify potentially useful drug combinations for evaluation in drug-resistant MM and reveal potential mechanisms of combined drug sensitivity.
Described herein is the primary MIPE qHTS used to cherrypick compounds. Validated compounds were then further tested for potential synergistic activiy.
[1] Peat TJ, Gaikwad SM, Dubois W, Gyabaah-Kessie N, Zhang S, Gorjifard S, Phyo Z, Andres M, Hughitt VK, Simpson RM, Miller MA, Girvin AT, Taylor A, Williams D, D'Antonio N, Zhang Y, Rajagopalan A, Flietner E, Wilson K, Zhang X, Shinn P, Klumpp-Thomas C, McKnight C, Itkin Z, Chen L, Kazandijian D, Zhang J, Michalowski AM, Simmons JK, Keats J, Thomas CJ, Mock BA. Drug combinations identified by high-throughput screening promote cell cycle transition and upregulate Smad pathways in myeloma. Cancer Lett. 2023 Aug 1;568:216284. doi: 10.1016/j.canlet.2023.216284. Epub 2023 Jun 24. PMID: 37356470; PMCID: PMC10408729.
SEQUENCE No. (e.g., 1, 2, 3, etc.); […] (e.g., Cells, Incubation, Reagent, etc.); VALUE and DESCRIPTION.
1; Cells; 5 uL; white, solid bottom 1536-well Greiner assay plate.
2; Compounds; 23 nL; Kalypsis pin tool (Wako USA) equipped with a 1536-well pin head to transfer to the assay plates.
3; Incubation; 48 hours; 37C incubation.
4; Reagent;5uL; CellTiter Glo (Promega).
5; Detector; 425V; Luminescence; Viewlux PerkinElmer.
NOTES (numbers refer to Sequence numbers above)
1. The cell-based screening methods employed in this study were like those previously published. Briefly, the corresponding myeloma cell lines were screened in 1,536-well plates with 500 cells, 5-uL per well for inhibition of cell viability (assessed by measuring ATP levels with CellTiterGlo).
2. NCATS MIPE 4.0 library of approved and investigational drugs were added using the Kalypsis pin tool. Wells treated with DMSO only for 100% viability and media only wells for 0% viability were used as controls.
3. The assay plates were covered and incubated for 48 hours in a 37C, 5% CO2 incubator with controlled humidity.
4. After 48 hours, CellTilter-GloTM luminescent substrate mix (Promega) reagent was added to the assay plate and plates we incubated for 5 min at room temperature.
5. Signal was measured as median relative luminescence units on a ViewLux (PerkinElmer) multiplate reader.
[1] Heske CM, Davis MI, Baumgart JT, Wilson K, Gormally MV, Chen L, Zhang X, Ceribelli M, Duveau DY, Guha R, Ferrer M, Arnaldez FI, Ji J, Tran HL, Zhang Y, Mendoza A, Helman LJ, Thomas CJ. Matrix Screen Identifies Synergistic Combination of PARP Inhibitors and Nicotinamide Phosphoribosyltransferase (NAMPT) Inhibitors in Ewing Sarcoma. Clin Cancer Res. 2017 Dec 1;23(23):7301-7311. doi: 10.1158/1078-0432.CCR-17-1121. Epub 2017 Sep 12. PMID: 28899971; PMCID: PMC6636827.
Potency is read from the fitted curve at half-maximal effect.

Structure (SMILES) | viability (% of DMSO) | Potency
COc1c(O)cc2c(c1O)[C@@H]1O[C@H](CO)[C@@H](O)[C@H](O)[C@H]1OC2=O | 126% | 
COC(=O)C1=C(C)NC(C)=C(C(=O)OC(C)C)C1c1cccc2nonc12 (stereo unspecified) | 118% | 
Cc1cc2c(s1)Nc1ccccc1N=C2N1CCN(C)CC1 | 90.3% | 
CC(C)c1nc(CN(C)C(=O)N[C@H](C(=O)N[C@@H](Cc2ccccc2)C[C@H](O)[C@H](Cc2ccccc2)NC(=O)OCc2cncs2)C(C)C)cs1 | 126% | 
Clc1ccc(C(Cn2ccnc2)OCc2ccsc2Cl)c(Cl)c1 (stereo unspecified) |  | 18700 nM (active)
CN(C)c1ccc2nc3ccc(=[N+](C)C)cc-3sc2c1 |  | 6620 nM (active)
CCCCC(CC)COC(=O)C(C#N)=C(c1ccccc1)c1ccccc1 (stereo unspecified) | 94.7% (active) | 
Nc1cc(C(Cl)=C(Cl)Cl)c(S(N)(=O)=O)cc1S(N)(=O)=O | 121% | 
O=c1c(O)c(-c2ccc(O)cc2O)oc2cc(O)cc(O)c12 | 192% | 
O=C(NCC1CCCCN1)c1cc(OCC(F)(F)F)ccc1OCC(F)(F)F (stereo unspecified) |  | 74.3 nM (active)
CC(C)CC(=O)N[C@H](C(=O)N[C@H](C(=O)N[C@@H](CC(C)C)[C@@H](O)CC(=O)N[C@@H](C)C(=O)N[C@@H](CC(C)C)[C@@H](O)CC(=O)O)C(C)C)C(C)C (Isovaleryl-VV[Sta]A[Sta]-OH) | 124% | 
O=C(NC(Cc1cc(=O)[nH]c2ccccc12)C(=O)O)c1ccc(Cl)cc1 (stereo unspecified) | 142% | 
C=CCc1cc(OC)c(O)c(C(=O)NCCO)c1 | 143% | 
CCC[C@@H]1C[C@@H](C(=O)N[C@@H]([C@H]2O[C@H](SC)[C@H](O)[C@@H](O)[C@H]2O)[C@@H](C)O)N(C)C1 | 104% | 
C[C@H](Cn1cnc2c(N)ncnc21)OCP(=O)(O)O | 122% | 
Cc1cc(C2CCCCC2)n(O)c(=O)c1 |  | 2960 nM (active)
CCN(CC)CCOc1ccc(Nc2ncc3cc(-c4c(Cl)cccc4Cl)c(=O)n(C)c3n2)cc1 |  | 105 nM (active)
N[C@@H](Cc1cc(I)c(Oc2cc(I)c(O)c(I)c2)c(I)c1)C(=O)O | 108% | 

Structure (SMILES) | viability (% of DMSO) | Potency
Nc1ccn([C@@H]2O[C@H](CO)[C@@H](O)C2O)c(=O)n1 (stereo partly specified) | 92.4% | 
Cc1nc2n(c(=O)c1CCN1CCC(c3noc4cc(F)ccc34)CC1)CCCC2 | 92.3% | 
Clc1ccc(C(Cn2ccnc2)OCc2c(Cl)cccc2Cl)c(Cl)c1 (stereo unspecified) |  | 16600 nM (active)
O=C(c1ccccc1)c1ccc2n1CCC2C(=O)O (stereo unspecified) | 68.6% | 
Nc1nc(N)c(N=O)c(OCC2CCCCC2)n1 |  | 2640 nM (active)
COCCCOc1ccnc(CS(=O)c2nc3ccccc3[nH]2)c1C (stereo unspecified) | 79.2% | 
C[Se]CCC(N)C(=O)O (stereo unspecified) | 149% [at 92.2 µM] | 
Nc1nc(OCc2ccccc2)c2[nH]cnc2n1 |  | 16600 nM (active)
Cc1cccc(CN2CCN(C(c3ccccc3)c3ccc(Cl)cc3)CC2)c1 (stereo unspecified) | 101% | 
CC(S)C(=O)NCC(=O)O (stereo unspecified) | 94% | 
Oc1ccc(OCc2ccccc2)cc1 | 161% | 
COc1cc(OC)c(C(=O)CCCN2CCCC2)c(OC)c1 | 169% | 
COc1cc2c(cc1OC)C1CC(=O)C(CC(C)C)CN1CC2 (stereo unspecified) | 66.8% | 
CN(C)c1ccc(O)c2c1C[C@H]1C[C@H]3[C@H](N(C)C)C(=O)C(C(N)=O)=C(O)[C@@]3(O)C(=O)C1=C2O | 134% | 
CC[C@]1(O)C[C@H]2CN(CCc3c([nH]c4ccccc34)[C@@](C(=O)OC)(c3cc4c(cc3OC)N(C=O)[C@H]3[C@@](O)(C(=O)OC)[C@H](OC(C)=O)[C@]5(CC)C=CCN6CC[C@]43[C@@H]65)C2)C1 |  | 935 nM (active)
O=C(CCc1ccc(O)cc1)c1c(O)cc(O)cc1O |  | 132 nM (active)
c1cnc2cc3c(cc2n1)C1CNCC3C1 | 117% | 
Cc1cc(O)c2c(c1)C(=O)c1cc(O)cc(O)c1C2=O | 154% | 
